ALDH1A1 block – inhibitors of human aldehyde dehydrogenase 1A1. P00352. Purified ALDH1A1, NADH fluorescence, propionaldehyde substrate. Potency, µM (highest dose often 75.3 µM), for the others: top-dose activity, negative = inhibition, hits mostly inhibitors. 7.3% of 220,000 active;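 further: potency means the concentration at half of the fitted maximal effect; plate controls were no enzyme wells and a reference inhibitor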
HPGD inh – HPGD (human) dehydrogenase inhibition; P15428; purified HPGD, NADH fluorescence kinetic, PGE2 substrate; Potency, µM, for the others: top-dose activity change, negative = inhibition, usual class: inhibitors; 4.3% of 150,000 active; further: potency means the concentration at half of the fitted maximal effect
Target sequence (P15428 whole entry, looked up): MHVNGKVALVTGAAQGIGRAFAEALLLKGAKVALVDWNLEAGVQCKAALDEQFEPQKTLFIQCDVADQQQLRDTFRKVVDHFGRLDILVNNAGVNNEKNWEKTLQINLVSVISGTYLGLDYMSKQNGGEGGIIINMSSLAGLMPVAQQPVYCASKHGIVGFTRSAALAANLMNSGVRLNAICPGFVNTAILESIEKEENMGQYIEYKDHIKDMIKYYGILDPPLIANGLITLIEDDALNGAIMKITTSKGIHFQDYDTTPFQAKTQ
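20 nM HPGD preincubated 15 min at room temperature with compound in 50 mM Tris-HCl pH 8, 0.01% Tween 20. Started with 1 mM NAD+ and 30 uM prostaglandin E2; NADH fluorescence (360/450 nm) read 5 times over 30-s intervals, last minus first.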
IMPase inh – cell-permeable inhibitors of inositol monophosphatase (IMPase) | inhibition (IP1 accumulation), % at 46.1 µM | P97697 | AID 901 | CHO-M1 cells, IP1 accumulation, HTRF TR-FRET ratio | 120,000 tested, under 10 active; active means well fitted curve in the direction sought with a large enough effect in the signal ratio, not every such curve was filed as active; inconclusive means small, poorly fitted or top-dose-only effect, or a change in a side signal; inactive means no such curve, though single readings can be large or run the other way; the % refers to the signal ratio;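 further: cells stimulated with carbachol in lithium chloride buffer; plate controls were DMSO basal wells for no effect and reference inhibitor wells for full effect; higher means more IMPase inhibition seen as more IP1 and lower FRET ratio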
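Cellular IMPase inhibition is scored as a rise in cytosolic IP1, detected by competitive TR-FRET between d2-labelled IP1 and a europium anti-IP1 antibody. M1-expressing CHO cells were stimulated with carbachol for 30 min at 37C, with lithium (50 mM LiCl) present in the buffer.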
An asterisk follows results filed as active; ? = inconclusive; nt = no result given; ! = a repeat was not active; [ ] = remark or other dose. Only some compounds are listed: those with a hit (about 9% of all), similar ones and a draw of the others. Unless noted, the call rests on the fitted dose curve; in most records, active means well fitted inhibition curve with a large enough effect (not every such curve was filed as active); inconclusive means small, poorly fitted or top-dose-only effect, or another doubt; inactive means no such curve, though single readings can be large or run the other way. Unless noted, on the % scale 0 is the no-effect control and ±100 the full control effect.

SMILES	ALDH1A1 block	HPGD inh	IMPase inh
COc1ccc(CNC(=O)COC(=O)/C=C/c2ccco2)cc1	25µM*	nt	nt
CCCCCSc1nnc(-c2ccccc2NC(C)=O)c(=O)[nH]1	9%	nt	nt
COc1ccc2c(c1OC)C(=O)N(c1cccc(C)c1)C2=O	5µM*	-13%	?
O=C(COc1ccc(/C=N/NS(=O)(=O)c2ccccc2)cc1)Nc1ccc(F)cc1	-3%	nt	2
CC(=O)NCCCNc1ccc([N+](=O)[O-])cc1	?	-16%	nt
COCCNC(=O)C(C(=O)c1ccc(F)cc1)n1cc(C)ccc1=O (centres undefined)	9%	nt	nt
CCCCCCCCNC(C)C(O)c1ccc(SC(C)C)cc1 (centres undefined)	7.9µM*!	-3%	nt
Cn1c(N)c(N2CCN(c3ccccc3)CC2)c(=O)[nH]c1=O	0%	nt	nt
COc1ccc2nc(Sc3c([N+](=O)[O-])nc(C)n3Cc3ccccc3)[nH]c2c1	-6%	2%	-2
CCOC(=O)c1c(NC(=O)CC)sc(C(=O)N2CCCCC2)c1C	?	28µM*	7
OC(c1ccccc1)C1CN(Cc2ccccc2)CCC1(O)c1ccccc1 (centres undefined)	20µM*	-14%	2
Cn1c2ccccc2c2nn(-c3ccccc3)c(=O)cc21	13µM*	-16%	1
Cc1nn(-c2ccccc2)c(C)c1/C=N/NC(=O)CSc1nnc(SCc2ccc(Cl)cc2)s1	-16%	-8%	nt
COc1cccc(C(C)N(C)Cc2nc(-c3ccoc3)oc2C)c1 (centres undefined)	10%	nt	nt
Nc1cccc2cc(S(=O)(=O)Nc3ccc(C(=O)O)cc3)ccc12	-4%[13.5 µM]	-20%	nt
O=C(O)COc1ccccc1/C=N/NC(=O)c1cccc(S(=O)(=O)N2CCOCC2)c1	-14%	nt	nt
O=C(N/N=C/c1coc2ccccc2c1=O)c1ccccc1	4µM*	nt	nt
Cc1ccc(-c2csc3nnc(SCC(=O)N4CCN(Cc5ccccc5)CC4)n23)cc1	14µM*	-12%	?
COc1ccc(CCNC(=O)C2CCN(S(=O)(=O)c3ccc(OC)c(OC)c3)CC2)cc1	-1%	0%	1
Cc1noc(C)c1C(=O)Nc1sc2c(c1C(N)=O)CCC2	?	?	-3
Cc1ccc(-n2c(O)c(C=NCc3ccccn3)c3ccccc3c2=O)cc1C	-11%	-7%	nt
Cc1cc(C(F)F)n2nc(C(=O)Nc3ccc(C(C)C)cc3)nc2n1	nt	nt	5
COc1ccccc1-n1c(SCC(N)=O)nc2c(c1=O)SCC2	?	-10%	0
CC(OC(=O)C1=COCCO1)C(=O)Nc1cc(S(=O)(=O)N2CCCCC2)ccc1Cl (centres undefined)	-2%	nt	nt
Cc1cccc(C)c1NC(=S)N(Cc1ccco1)C1CCN(C(C)C)CC1	2%	-3%	2
SMILES	ALDH1A1 block	HPGD inh	IMPase inh
Cc1ccc(N(CC(=O)NCc2ccco2)S(=O)(=O)c2ccccc2)cc1	?	-9%	7
O=C(Nc1ccon1)c1cc2ccccc2oc1=O	?	-25%	-4
CS(=O)(=O)c1ccc2nc(NC(=O)c3ccc(S(=O)(=O)NCC4CCCO4)cc3)sc2c1 (centres undefined)	-4%	nt	nt
COc1cc(OC)cc(C(=O)NCCCN2CCN(CCCNC(=O)c3cc(OC)cc(OC)c3)CC2)c1	-8%	-2%	nt
CCOC(=O)c1c(-c2ccccc2)oc2ccc(NS(=O)(=O)c3cc(C)c(C)cc3C)cc12	nt	nt	-8
CSc1ncccc1C(=O)Nc1ccc(S(=O)(=O)NC2=NCCCCC2)cc1	8.9µM*	nt	nt
Cc1cccc(C(=O)Nc2ccc(O)c3c(=O)cc(-c4ccccc4Cl)oc23)c1	1%	-10%	nt
Cc1ccccc1OCC(=O)Nc1ccc2c(c1)C(=O)c1ccccc1C2=O	18µM*	-15%	nt
Cc1noc(C)c1NC(=O)N1CCN(Cc2ccccc2)CC1	7%	nt	nt
Cc1ccc(OCC(=O)OC2=C(C(=O)c3ccccc3)N(C)S(=O)(=O)c3ccccc32)cc1	nt	nt	-9
O=C(NCCc1ccccc1)C1CCCN(S(=O)(=O)c2cccs2)C1 (centres undefined)	-13%	1%	-5
Cc1cc(C)cc(N(CC(=O)NCC2CCCO2)C(=O)CCC(=O)Nc2cc(C)on2)c1 (centres undefined)	1%	-4%	4
Cc1nc(-c2ccccc2)sc1C(=O)NN	4.5µM*	nt	nt
COc1ccc(O)c(CNc2ccccc2F)c1	-1%	nt	nt
CCC1(C)Cc2c(C#N)c(N)sc(=S)c2CO1 (centres undefined)	10µM*	28µM*	-5
Cc1cccc(N2C(=O)CC(c3ccc(F)cc3)C3=C2COC3=O)c1 (centres undefined)	6%	nt	nt
COc1cc2c(cc1OC)C(c1cc3ccccc3oc1=O)=NC(C)(C)C2	-1%	?	5
CCCc1cc2c(c(=O)o1)C(O)C1OC1C2=O (centres undefined)	4µM*	nt	nt

Screening results: PubChem, National Center for Advancing Translational Sciences (NCATS)
